For 1 sequence, binding signal results are on record in patent US20220289795, “EFFICIENT METHOD FOR PREPARING PPR PROTEIN AND USE OF THE SAME” (EditForce, Inc., published 2022).

The target of the assay is T1, v3.1_PPR13 (Artificial Sequence).
T1 chain: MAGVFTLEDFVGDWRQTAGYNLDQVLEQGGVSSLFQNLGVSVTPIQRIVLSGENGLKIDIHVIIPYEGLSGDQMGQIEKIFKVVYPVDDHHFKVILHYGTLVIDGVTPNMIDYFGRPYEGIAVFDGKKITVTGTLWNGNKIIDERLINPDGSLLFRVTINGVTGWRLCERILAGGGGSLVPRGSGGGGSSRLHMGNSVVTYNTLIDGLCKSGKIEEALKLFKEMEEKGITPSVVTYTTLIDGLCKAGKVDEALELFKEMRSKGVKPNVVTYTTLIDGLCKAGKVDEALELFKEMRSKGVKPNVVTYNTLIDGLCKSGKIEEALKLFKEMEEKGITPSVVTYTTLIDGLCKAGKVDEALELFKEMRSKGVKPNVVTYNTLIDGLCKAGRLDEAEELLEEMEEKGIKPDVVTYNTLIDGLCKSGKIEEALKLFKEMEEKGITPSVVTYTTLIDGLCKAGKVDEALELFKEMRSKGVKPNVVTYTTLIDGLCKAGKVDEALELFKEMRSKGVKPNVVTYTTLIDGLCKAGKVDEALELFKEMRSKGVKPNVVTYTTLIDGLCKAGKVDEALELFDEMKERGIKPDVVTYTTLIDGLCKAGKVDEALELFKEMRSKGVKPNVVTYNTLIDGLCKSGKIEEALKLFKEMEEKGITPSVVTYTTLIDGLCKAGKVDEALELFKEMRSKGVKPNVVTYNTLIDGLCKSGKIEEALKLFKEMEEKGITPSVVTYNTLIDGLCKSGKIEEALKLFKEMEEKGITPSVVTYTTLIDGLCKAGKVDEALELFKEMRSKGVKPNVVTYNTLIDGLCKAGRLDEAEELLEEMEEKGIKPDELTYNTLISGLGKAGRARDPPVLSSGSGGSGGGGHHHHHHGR
The experiment in a line: RPB-ELISA. The conditions noted are these: tags: N-terminal luciferase, C-terminal 6xHis; label: 5'-biotin; ssRNA. On the procedure: RNA probes consisting of a designed 30-base sequence containing 18 bases of the target sequence and modified by biotinylation at the 5′ end (RNA_1, RNA_2, RNA_3, RNA_4, and RNA_5, SEQ ID NOS: 61 to 65) were synthesized (Grainer). To a streptavidin-coated plate (Thermo fisher), the 5′-end biotinylated RNA probes were added, reaction was allowed at room temperature for 30 minutes, and the plate was washed with a lysis buffer (20 mM Tris-HCl, pH 7.6, 150 mM NaCl, 5 mM MgCl₂, 0.5% NP-40, 1 mM DTT, 0.1% BSA). For background measurement, wells to which RNA was not added, but 100 μL of the lysis buffer, 1 μL of 100 mM DTT, and 1 μL of 40 unit/4 RNase inhibitor (Takara, 2313A) were added were also prepared. Then, 200 μL of a blocking buffer (20 mM Tris-HCl, pH 7.6, 150 mM NaCl, 5 mM MgCl₂, 0.5% NP-40, 1 mM DTT, 1% BSA) was added, and the plate surface was blocked at room temperature for 30 minutes. Then, 100 μL of E. coli lysate containing luciferase-fused PPR protein having a luminescence level of 1.5×10⁸ LU/μL was added to each well, and the binding reaction was allowed at room temperature for 30 minutes. The well was washed 5 times with 200 μL of a washing buffer (20 mM Tris-HCl, pH 7.6, 150 mM NaCl, 5 mM MgCl₂, 0.5% NP-40, 1 mM DTT). […] The background (luminescence signal value obtained with adding the PPR protein and without adding RNA) was subtracted from the luminescences of the samples to which a solution containing each RNA and PPR protein was added, and the obtained values were used as the binding powers between the PPR protein and RNA.
By using the V3.1 motif, PPR proteins for the same 23 kinds of target sequences were similarly prepared (SEQ ID NOS: 411 to 433 for the nucleotide sequences, and SEQ ID NOS: 434 to 456 for the amino acid sequences), and bindings of all the combinations were analyzed by using RPB-ELISA. The experimental method was the same as that used in Example 3.
For orientation: In an ELISA, binding on a coated surface is turned into a signal by an enzyme label.
GGUUAGAGAUACAGUGUG: the binding signal came out at 20.6 log2 luminescence.
